Among the data in PubChem BioAssay (EPA / NIEHS) are outcome and AC50 values, retold here.

Structures are written as SMILES. The source made the active and inactive calls. How the source made its calls: active means hit-call score of the fitted dose curve at least 0.9, where 1 is the maximum; inactive means score below 0.9.

Sequence of X-box-binding protein 1 (Homo sapiens) (P17861 whole entry, looked up): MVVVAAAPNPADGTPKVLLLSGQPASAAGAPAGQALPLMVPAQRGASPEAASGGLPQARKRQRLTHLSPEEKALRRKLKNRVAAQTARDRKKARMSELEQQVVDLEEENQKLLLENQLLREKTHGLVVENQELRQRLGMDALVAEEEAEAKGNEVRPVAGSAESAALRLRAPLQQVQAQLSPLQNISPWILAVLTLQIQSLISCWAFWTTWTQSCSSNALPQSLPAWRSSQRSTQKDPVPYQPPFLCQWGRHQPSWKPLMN

In the experiment the target is X-box-binding protein 1 (Homo sapiens) (UniProt P17861). Nature of the experiment: ATG_Xbp1_CIS: Attagene CIS-FACTORIAL HepG2 Assay for human X-box Binding Protein 1 (XBP1) (AID 2282972). To be noted: HepG2 XBP1 cis-element reporter, Attagene multiplex; actives raise or lower the signal. The procedure:
ATG_CIS is a cell-based, multiplexed-readout assay that uses HepG2, a human liver cell line, with measurements taken at 24 hours after chemical dosing in a 24-well plate.ATG_Xbp1_CIS is one of 52 assay component(s) measured or calculated from the ATG_CIS assay. It is designed to make measurements of mRNA induction, a form of inducible reporter, as detected with fluorescence intensity signals by Reverse transcription polymerase chain reaction (RT-PCR) and Capillary electrophoresis technology.Data from the assay component ATG_Xbp1_CIS was analyzed into 1 assay endpoint. This assay endpoint, ATG_Xbp1_CIS, was analyzed with bidirectional fitting relative to DMSO as the negative control and baseline of activity. Using a type of inducible reporter, measures of mRNA for gain or loss-of-signal activity can be used to understand the reporter gene at the transcription factor-level as they relate to the gene XBP1. Furthermore, this assay endpoint can be referred to as a primary readout, because this assay has produced multiple assay endpoints where this one serves a reporter gene function. To generalize the intended target to other relatable targets, this assay endpoint is annotated to the dna binding intended target family, where the subfamily is basic leucine zipper.
Human liver HepG2 cells are transiently transfected with multiple reporter transcription units (MRTUs) in 6-well plates using FuGene 6 reagent (Roche; 3 ml FuGene/1 mg DNA). The MRTU constructs are regulated by a cis-regulating element (promoter). […] A major difference between the CIS and TRANS system is that in CIS activities of endogenous TFs are measured, whereas the TRANS assay evaluates changes in activities of exogenous, chimeric NR-Gal4 proteins. […] At the end of 24 hour incubation, total RNA was isolated using TriZol reagent (Invitrogen). The isolated RNA is then reverse-transcribed using oligo(dT) primer and Mo-MLV reverse transcriptase (Invitrogen) with DNAse I (Ambion) treatment for 30 min. The one-tenth of the produced cDNA was amplified by PCR using Taq DNA polymerase (Invitrogen) and two reporter sequence-specific primers. The PCR products were fluorescently labeled by primer extension with 6-arboxyfluorescein (6-FAM) 5'-labeled reporter sequence-specific primer (2 min at 95 C, 20 s at 68 C and 10 min at 72 C) and these products were digested with 5U of HpaI (New England Biolabs) for 2h at 37 C. The fragments were purified using Qiaquick PCR columns (Qiagen), analyzed on an ABI 3130xL genetic analyzer (Applied Biosystems) with peak positions identified by using a set of X-rhodamine (ROX)-labeled MapMarker1000 molecular weight standards (BioVentures). The raw capillary electrophoresis data was processed using Attagraph software (Attagene).
As to `Nc1ccc(N)c(Cl)c1`, the outcome was inactive.

Turning to `CCCCCCCCO[C@@H]1O[C@H](CO)[C@@H](O)[C@H](O)[C@H]1O`, the molecule was classed as inactive.

As to `COc1ccc(C(Cl)=C(c2ccc(OC)cc2)c2ccc(OC)cc2)cc1`, the outcome was inactive.

Take `OCCNCc1ccccc1`: the molecule was classed as inactive.

For `C1=Cc2ccccc2C1`, the call was inactive.

For `C=CC(C)(C)C`, the call was inactive.

In the case of `O=C1CCCN1CCO`, the result was inactive.

Take `Cc1c(C)c([N+](=O)[O-])c(C(C)(C)C)c([N+](=O)[O-])c1C`: the result was inactive.

`CC(=O)OCC(=O)[C@@]12N=C(C)O[C@@H]1C[C@H]1[C@@H]3CCC4=CC(=O)C=C[C@]4(C)[C@H]3[C@@H](O)C[C@@]12C`: the molecule was classed as inactive.

Turning to `C=CC(C)(CCC=C(C)C)OC(=O)CC(C)C` (stereo not given), the result was inactive.

Consider `CCc1c(C(=O)O)c(=O)cnn1-c1ccc(Cl)cc1`, for which the call was inactive.

For `C=CC(=O)OCCC(=O)O`, the call was inactive.

In the case of `COC(=O)c1ccc2cc(C(=O)OC)ccc2c1`, the outcome was inactive.

With `O=C(O)c1cc(Cl)cc([N+](=O)[O-])c1Cl`, the molecule was called inactive.

Turning to `COc1ccc(NC(C)=O)cc1N`, the molecule was classed as inactive.

Turning to `Cc1ccc(C(C)c2ccc(C)c(C)c2)cc1C`, the molecule was classed as inactive.

`O=C(O)c1cc2ccccc2nc1C(=O)O`: the call was inactive.

For the molecule `O=C(c1ccccc1)c1ccc(O)c(O)c1O`, the call was inactive.

With `O=C(C(Cl)Cl)N1CCOC12CCCCC2`, the call was inactive.

Turning to `NC(=O)NNC(N)=O`, the result was inactive.

What is called AC50 is the concentration at which the activity in the assay is half-maximal. In the case of `O=C1CCCCCN1SSN1CCCCCC1=O`, the AC50 is 187 µM (active).

With `O=S(=O)(O)c1cc(S(=O)(=O)O)c2ccc3c(S(=O)(=O)O)cc(S(=O)(=O)O)c4ccc1c2c43`, the result was inactive.

Turning to `CC1=CC[C@H]2C[C@@H]1C2(C)C`, the molecule was called inactive.

For the molecule `CC(C)c1ccc(C#N)cc1`, the molecule was classed as inactive.

`CCCCCC(C)O` (stereo not given): the call was inactive.

`Nc1nc2ccccc2[nH]1`: the molecule was called inactive.

As to `C[C@]12C=CC(=O)C=C1CC[C@@H]1[C@@H]2[C@@H](O)C[C@@]2(C)[C@H]1CC[C@]2(O)C(=O)CO`, the call was inactive.

`CCCCC/C=C\C/C=C\CCCCCCCC(=O)OC`: the outcome was inactive.

Take `C=CC(=O)OCCOC1C2CCC1C1CC=CC12` (stereo not given): the molecule was called inactive.

`CCCCCCCCCCCCCOP(=O)(O)O`: the call was inactive.

`CCCCCCCC(C)=O`: the molecule was classed as inactive.

As for `CCOC(=O)NNc1nncc2ccccc12`, the molecule was classed as inactive.

In the case of `Cc1cnc(NC(=O)C2=C(O)c3ccccc3S(=O)(=O)N2C)s1`, the result was inactive.

For the molecule `Cc1ccc(N)c([N+](=O)[O-])c1`, the call was inactive.

As for `O=C1OC(=O)c2cc(Oc3ccc4c(c3)C(=O)OC4=O)ccc21`, the outcome was inactive.

As to `CC(=O)NS(=O)(=O)c1ccc(N)cc1`, the result was inactive.

As for `CCOC(=O)N1CCC(=C2c3ccc(Cl)cc3CCc3cccnc32)CC1`, the call was inactive.

`O=C(Nc1cccc(C(F)(F)F)c1)c1cc(Br)cc(Br)c1O`: the AC50 is 26.4 µM (active).

On to `O=C1CCCCCCCCCCC(=O)OCCO1`, for which the molecule was called inactive.

For `CC1(C)O[C@@H]2C[C@H]3[C@@H]4C[C@H](F)C5=CC(=O)C=C[C@]5(C)[C@@]4(F)[C@@H](O)C[C@]3(C)[C@]2(C(=O)CO)O1`, the molecule was called inactive.
